The source made the active and inactive calls.

Results on six compounds are retold here after PubChem BioAssay.

The target of one assay is Albumin (Bos taurus) (UniProt P02769). In words: compounds binding labelled BSA control protein – biochemical, small-molecule microarray, Alexa647 label, 635/667 nm fluorescence, artefact control for SMM control protein annotation, profiling panel (AID 1118).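 Note: score merges 667 nm emission intensity and signal-to-noise per printed compound spot.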 The conditions noted are these: BSA-A647 binding, fluorescence 635 nm, higher = more signal.
Albumin (Bos taurus), sequence (P02769 whole entry, looked up): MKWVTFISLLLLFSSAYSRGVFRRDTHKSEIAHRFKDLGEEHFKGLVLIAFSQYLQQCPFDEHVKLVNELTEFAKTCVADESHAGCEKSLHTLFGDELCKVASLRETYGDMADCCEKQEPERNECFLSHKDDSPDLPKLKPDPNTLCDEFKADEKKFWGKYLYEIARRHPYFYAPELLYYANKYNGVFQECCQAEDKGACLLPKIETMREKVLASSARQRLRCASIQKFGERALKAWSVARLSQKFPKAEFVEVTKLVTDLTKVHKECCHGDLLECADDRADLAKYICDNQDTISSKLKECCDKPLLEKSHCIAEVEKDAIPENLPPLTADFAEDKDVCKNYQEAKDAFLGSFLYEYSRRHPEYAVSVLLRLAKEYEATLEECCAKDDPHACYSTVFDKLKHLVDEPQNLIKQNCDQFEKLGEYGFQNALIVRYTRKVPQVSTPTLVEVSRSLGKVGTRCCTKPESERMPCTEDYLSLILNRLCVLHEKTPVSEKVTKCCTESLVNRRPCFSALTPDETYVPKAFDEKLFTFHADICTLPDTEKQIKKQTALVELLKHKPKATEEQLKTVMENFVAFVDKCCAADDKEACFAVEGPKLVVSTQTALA
A short description of assay [1]: probe aXIP binding to arrayed compounds – biochemical, NeuroSMM set, 635/667 nm fluorescence, primary screen (AID 1119).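 Note: probe is the protein aXip251-270 applied at 1 µg/mL to compound-printed slides; binding of probe to printed compounds measured as 667 nm fluorescence plus signal to noise.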 As to conditions: small-molecule microarray, higher = more signal, called active from +8 up or from −8 down.
Assay [2] is described as follows: probe aNOTCH3 binding on compound microarray – biochemical, small-molecule microarray, 635/667 nm fluorescence, primary screen (AID 1120).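 Note: probe is a biotin-tagged antibody raised against NOTCH3 rather than NOTCH3 protein; score merges spot fluorescence near 667 nm with spot signal to noise.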 The conditions noted are these: higher = more signal.
Assay [3] is described as follows: probe aNOTCH2 binding on compound microarray – biochemical, small-molecule microarray, 635/667 nm fluorescence, primary screen (AID 1121).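 Note: score merges feature fluorescence read at 667 nm with its signal to noise.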 The conditions noted are these: higher = more signal.
Assay [4] deals with Carbonic anhydrase 2 (Homo sapiens) (UniProt P00918). Put plainly: compounds binding carbonic anhydrase 2 – biochemical, small-molecule microarray, Alexa647-labelled CAII, profiling panel (AID 1122). As to conditions: CAII-A647 binding fluorescence, higher = more signal.
A short description of assay [5]: COS7 lysate on small-molecule microarray, probe aHis, 635 nm (AID 1123).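 Note: z-score combines 667nm fluorescence intensity with signal-to-noise per printed compound spot.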 As to conditions: COS7 cell lysate, fluorescence, higher = more signal.
The nature of assay [6]: probe aLAP1 signal on lysate-treated microarray – cell lysate, small-molecule microarray, COS7 lysate, primary screen (AID 1124).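 Note: lysate comes from COS7 cells expressing LAP1 and is applied at 0.3 µg/mL; score merges spot fluorescence near 667 nm with signal-to-noise over triplicate slides.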 As to conditions: probe aLAP1, fluorescence, higher = more signal.
Another assay concerns Sam68 (KHDRBS1). In words: compounds binding KHDRBS1 protein – biochemical, small-molecule microarray, 635 nm fluorescence, primary screen (AID 1125).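 Note: score merges 667 nm channel intensity with signal to noise over triplicate slides.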 As to conditions: higher = more signal.
Assay [7] concerns Chordin-like protein 2 (CHRDL2). In words: compounds binding chordin-like 2 – biochemical, small-molecule microarray, 635 nm fluorescence, primary screen (AID 1126).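 Note: printed compound slides probed with Chrdl2 protein at 4 µg/mL for 1 h at 4 C; score merges 667 nm emission intensity with signal to noise over three replicate slides.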 As to conditions: fluorescence 635 nm, higher = more signal.
The target in assay [8] is Concanavalin-A (Canavalia ensiformis) (UniProt P02866). In words: compounds binding concanavalin A lectin – biochemical, small-molecule microarray, Alexa647 label, 635 nm, artefact control for SMM control protein annotation, primary screen (AID 1127).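 Note: z combines 667 nm emission intensity with signal-to-noise across three replicate slides.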 The conditions noted are these: ConA-A647 binding fluorescence, higher = more signal.
Concanavalin-A (Canavalia ensiformis), sequence (P02866 whole entry, looked up): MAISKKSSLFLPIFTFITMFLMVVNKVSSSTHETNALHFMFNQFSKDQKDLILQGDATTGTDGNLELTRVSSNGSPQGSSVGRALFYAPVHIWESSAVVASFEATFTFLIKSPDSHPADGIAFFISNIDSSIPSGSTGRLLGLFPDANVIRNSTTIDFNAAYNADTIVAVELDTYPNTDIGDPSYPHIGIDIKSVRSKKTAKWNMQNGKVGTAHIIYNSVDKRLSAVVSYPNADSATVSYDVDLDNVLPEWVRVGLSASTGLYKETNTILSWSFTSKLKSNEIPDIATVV
A short description of assay [9]: compounds binding Alexa647 anti-His antibody – biochemical, small-molecule microarray, 635 nm fluorescence, artefact control for SMM control protein annotation, primary screen (AID 1128).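 Note: score merges feature fluorescence with signal-to-noise for each printed compound spot.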 The conditions noted are these: higher = more signal.
The test system of assay [10] is Human papillomavirus type 1a E7 protein (residues 1-88). In words: HPV1a E7 small-molecule binders, primary screen, biochemical, small-molecule microarray, residues 1-88, 635 nm (AID 1129). As to conditions: small-molecule microarray binding, fluorescence 635 nm; higher = more signal.
Assay [11] addresses Focal adhesion kinase 1 (Homo sapiens) (UniProt Q05397). In words: PTK2 protein binding on printed compound slides – biochemical, small-molecule microarray, 635/667 nm fluorescence, BSA, DTT, primary screen (AID 1130).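 Note: composite of spot emission at 667 nm and signal to noise over triplicate slides.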 The conditions noted are these: 635 nm fluorescence, higher = more signal.
Assay [12] relates to Fibrinogen (Alexa647-labelled). Put plainly: Alexa647-fibrinogen binding to printed small molecules – biochemical, small-molecule microarray, 635/667 nm fluorescence, artefact control for SMM control-protein annotation, profiling panel (AID 1131).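 Note: z-score merges 667 nm fluorescence with per-spot signal-to-noise over triplicate slides.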 The conditions noted are these: fibrinogen-A647 binding fluorescence, higher = more signal.
In assay [13] the target is Follistatin (Homo sapiens) (UniProt P19883). Put plainly: FST protein binding to printed compounds – biochemical, small-molecule microarray, 635/667 nm fluorescence, primary screen (AID 1132). The conditions noted are these: 635 nm fluorescence, higher = more signal.
Follistatin (Homo sapiens), sequence (P19883 whole entry, looked up): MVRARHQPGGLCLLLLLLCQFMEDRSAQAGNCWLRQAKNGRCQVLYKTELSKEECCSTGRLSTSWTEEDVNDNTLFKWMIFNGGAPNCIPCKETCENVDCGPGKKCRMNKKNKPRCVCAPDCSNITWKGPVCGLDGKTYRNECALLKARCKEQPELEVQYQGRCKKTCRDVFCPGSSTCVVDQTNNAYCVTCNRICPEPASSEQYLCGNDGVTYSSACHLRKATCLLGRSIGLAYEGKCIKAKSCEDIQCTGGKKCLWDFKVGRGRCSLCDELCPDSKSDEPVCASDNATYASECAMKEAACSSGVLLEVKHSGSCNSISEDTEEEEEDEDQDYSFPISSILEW
Assay [14] concerns the target Fibroblast growth factor 2 (Homo sapiens) (UniProt P09038). In words: basic fibroblast growth factor binding to printed compounds – biochemical, small-molecule microarray, 635/667 nm fluorescence, primary screen (AID 1133). As to conditions: FGF2, fluorescence 635/667, higher = more signal.
Assay [15] is described as follows: JC-1 mitochondrial potential readout, lung cancer cells – cell-based, A549, JC-1 fluorescence, basal, 24 h, 100 nL, profiling panel (AID 1138).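 Note: A549 lung adenocarcinoma cells under basal conditions with no added stimulus; test concentration not given here.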 As to conditions: higher = more signal.
For the next assay, the system named is Lefty1. In words: Lefty1 protein binding to printed compounds – biochemical, small-molecule microarray, 635/667 nm fluorescence, primary screen (AID 1139). The conditions noted are these: fluorescence 635/667, higher = more signal.
The subject of assay [16] is wheat germ agglutinin (Triticum aestivum), Alexa647-labelled. Put plainly: Alexa647-WGA lectin binding to printed small molecules – biochemical, small-molecule microarray, 635/667 nm fluorescence, artefact control for SMM control-protein annotation, profiling panel (AID 1140).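 Note: score merges 667 nm feature emission with signal to noise over triplicate slides.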 The conditions noted are these: WGA-A647 binding, 635 nm fluorescence, higher = more signal.
For assay [17], the target named is Luciferin 4-monooxygenase (Photinus pyralis) (UniProt P08659). In words: inhibition of purified Photinus pyralis luciferase – biochemical, luminescence, purified enzyme, 2006 set, primary screen (AID 1141).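 Note: cell-free assay with purified firefly luciferase at 100 ng per well in PBS; test concentration not given here.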 The conditions noted are these: purified firefly luciferase, SteadyGlo luminescence, 30 min; higher = more signal, called active from +8 up or from −8 down.
Luciferin 4-monooxygenase (Photinus pyralis), sequence (P08659 whole entry, looked up): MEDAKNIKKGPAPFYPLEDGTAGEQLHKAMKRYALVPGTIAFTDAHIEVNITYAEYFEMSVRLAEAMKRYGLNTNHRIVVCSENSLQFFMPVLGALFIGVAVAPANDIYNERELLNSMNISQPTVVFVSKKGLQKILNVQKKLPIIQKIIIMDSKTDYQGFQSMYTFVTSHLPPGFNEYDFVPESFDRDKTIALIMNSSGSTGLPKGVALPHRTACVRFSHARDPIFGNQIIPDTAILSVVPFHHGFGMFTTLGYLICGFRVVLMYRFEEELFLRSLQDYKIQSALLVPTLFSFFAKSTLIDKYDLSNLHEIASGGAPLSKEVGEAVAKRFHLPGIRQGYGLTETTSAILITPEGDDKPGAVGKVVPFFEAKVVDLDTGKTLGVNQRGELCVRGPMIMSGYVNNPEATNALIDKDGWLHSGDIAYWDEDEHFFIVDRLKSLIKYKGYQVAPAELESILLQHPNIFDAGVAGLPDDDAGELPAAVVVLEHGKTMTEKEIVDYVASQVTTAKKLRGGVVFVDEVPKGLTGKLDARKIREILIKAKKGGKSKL

Fibroblast growth factor 2 (Homo sapiens), sequence (P09038 whole entry, looked up): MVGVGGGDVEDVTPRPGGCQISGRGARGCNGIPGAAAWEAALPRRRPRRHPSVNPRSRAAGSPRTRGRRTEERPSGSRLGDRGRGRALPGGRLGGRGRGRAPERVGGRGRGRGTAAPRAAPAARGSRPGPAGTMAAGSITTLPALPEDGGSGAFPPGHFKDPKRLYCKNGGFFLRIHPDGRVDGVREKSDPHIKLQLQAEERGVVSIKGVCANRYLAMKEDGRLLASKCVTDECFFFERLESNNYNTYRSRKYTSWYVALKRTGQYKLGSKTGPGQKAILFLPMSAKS
Focal adhesion kinase 1 (Homo sapiens), sequence (Q05397 whole entry, looked up): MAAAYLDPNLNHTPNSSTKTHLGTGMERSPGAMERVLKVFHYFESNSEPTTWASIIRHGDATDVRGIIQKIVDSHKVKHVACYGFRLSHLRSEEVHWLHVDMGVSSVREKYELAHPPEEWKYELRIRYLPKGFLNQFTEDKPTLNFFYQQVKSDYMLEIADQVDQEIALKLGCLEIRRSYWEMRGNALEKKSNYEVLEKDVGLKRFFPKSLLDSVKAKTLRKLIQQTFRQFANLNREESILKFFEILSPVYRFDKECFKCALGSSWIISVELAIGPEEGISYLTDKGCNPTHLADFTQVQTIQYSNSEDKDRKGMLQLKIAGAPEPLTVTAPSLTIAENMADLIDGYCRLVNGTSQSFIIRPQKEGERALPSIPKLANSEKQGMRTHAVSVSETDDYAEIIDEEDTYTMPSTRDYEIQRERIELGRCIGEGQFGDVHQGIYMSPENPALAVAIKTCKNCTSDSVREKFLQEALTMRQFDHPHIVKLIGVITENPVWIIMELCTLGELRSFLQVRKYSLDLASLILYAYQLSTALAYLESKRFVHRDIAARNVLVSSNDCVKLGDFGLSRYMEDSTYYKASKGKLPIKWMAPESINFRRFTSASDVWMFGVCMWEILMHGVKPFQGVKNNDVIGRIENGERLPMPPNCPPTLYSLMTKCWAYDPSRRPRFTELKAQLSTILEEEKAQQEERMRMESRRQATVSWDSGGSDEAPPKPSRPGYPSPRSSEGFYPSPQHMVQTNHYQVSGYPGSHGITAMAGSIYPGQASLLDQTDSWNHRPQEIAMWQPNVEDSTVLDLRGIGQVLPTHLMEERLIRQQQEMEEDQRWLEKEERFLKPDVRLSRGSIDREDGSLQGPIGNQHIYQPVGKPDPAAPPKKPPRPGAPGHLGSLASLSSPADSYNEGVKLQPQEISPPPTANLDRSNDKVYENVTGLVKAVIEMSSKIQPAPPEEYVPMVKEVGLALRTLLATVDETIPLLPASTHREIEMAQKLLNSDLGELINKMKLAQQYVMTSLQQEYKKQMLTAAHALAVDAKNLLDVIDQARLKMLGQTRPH

For `CCCCC(O)C1C=CC2C(=O)N(c3ccccc3)C(=O)C2N1Nc1ccc(C(C)C)cc1` (stereo not given), the composite z-score in the assay with Albumin (Bos taurus) was 0.898; in assay [2], 0.315; in assay [3] it was -0.0073; in [4], 0.712; in [5], 2.85; in assay [6] it was 0.201. The composite z-score with Sam68 (KHDRBS1) was 1.32; in assay [7] it was -0.408; in [8] it was 1.07; in [9], 0.236; in assay [10], 1.22; in [11], 0.536. Also, the composite z-score in [12] was 1.01; in assay [13], 0.967; in assay [14], -0.138; in the assay with Lefty1, 0.451; in assay [16] it was 0.394. The composite Z-score in assay [1] is -0.535 (inactive). For the same compound, the z-score in assay [15] was -0.142; in assay [17], -1.46 (inactive).

As for `CN1C(=O)C2C=CC(C(O)c3cccc4ccccc34)N(N3CCCCC3)C2C1=O` (stereo not given), the composite z-score in the assay with Albumin (Bos taurus) turned out to be 0.918; in assay [2] it was 0.246; in assay [3], 0.0502; in assay [4] it was 0.586; in assay [5], 2.75; in assay [6], 0.59. The composite z-score is 1.31 in the assay on Sam68 (KHDRBS1); -0.227 in assay [7]; 1.17 in [8]; 2.11 in assay [9]; 1.15 in assay [10]; 0.127 in assay [11]. The composite z-score in assay [12] worked out at 0.853; in [13], 1.23; in assay [14], 0.225; with Lefty1 it was 0.789; in assay [16] it was 1.3. Moreover, the composite Z-score in assay [1] was 0.353 (inactive). In addition, the z-score in [15] was -0.0645; in assay [17] it was -0.848 (inactive).

Regarding `CC(CO)N1C(=O)[C@@H]2[C@H]3C(=O)OCC=C[C@H]3OC23C=CCN(CCN2CCOCC2)C(=O)[C@@H]13` (stereo not given in full), the composite z-score is 0.138 with Albumin (Bos taurus); -0.152 in assay [2]; -0.117 in assay [3]; 0.302 in assay [4]; -1.05 in assay [5]; -0.586 in assay [6]. Besides, the composite z-score with Sam68 (KHDRBS1) is -0.0161; in [7], -0.235; in assay [8] it was -0.22; in assay [9], 1.01; in assay [10], -0.549; in [11] it was -0.568. The composite z-score was -1.3 in [12]; 0.207 in [13]; -0.443 in assay [14]; 0.27 in the assay with Lefty1; 0.11 in [16]. The composite Z-score in assay [1] is -0.0888 (inactive). Besides, the results for the z-score in [15] and in assay [17] were 0.659 and -0.531 (inactive), respectively.

For the compound `CCOC(=O)C1=CC[C@@H](c2cccc(Cl)c2)N(S(=O)(=O)c2ccc(C)cc2)C1`, the composite z-score with Albumin (Bos taurus) is 0.839; in assay [2] it was -0.0661; in [3], -0.0488; in assay [4] it was 0.685; in assay [5] it was 2.15; in assay [6] it was 0.568. For the same compound, the composite z-score is 0.674 in the assay with Sam68 (KHDRBS1); 0.0917 in [7]; 0.721 in assay [8]; 1.66 in assay [9]; 1.14 in assay [10]; 0.399 in [11]. The composite z-score was -0.112 in assay [12]; 0.191 in [13]; -0.0072 in assay [14]; -0.345 with Lefty1; 0.844 in assay [16]. Besides, in assay [1], the composite Z-score was -0.659 (inactive). Further, the z-score in assay [15] is 2.48; in [17], -2.75 (inactive).

Regarding `CC(C)(C)OC(=O)CC[C@@]1(C(=O)NCc2ccccc2)N=C(c2ccc(OCCCO)cc2)O[C@@H]1c1ccccc1N=[N+]=[N-]`, the composite z-score amounted to 0.952 with Albumin (Bos taurus); 0.66 in assay [2]; 0.115 in [3]; 0.73 in [4]; 2.97 in assay [5]; 0.935 in assay [6]. Moreover, the composite z-score is 1.29 in the assay with Sam68 (KHDRBS1); 0.134 in assay [7]; 1.04 in [8]; 1.63 in assay [9]; 1.25 in assay [10]; 1.22 in assay [11]. Moreover, the composite z-score came to 0.951 in assay [12]; 1.39 in assay [13]; 1.58 in assay [14]; 0.432 with Lefty1; 1.07 in assay [16]. Moreover, the composite Z-score in assay [1] is 0.399 (inactive). Further, the z-score in assay [15] is -1.16; in [17] it was -11 (active).

In the case of `Cn1cccc1C(O)C1C=CC2C(=O)NC(=O)C2N1Nc1ccc(Cl)cc1Cl` (stereo not given), the composite z-score with Albumin (Bos taurus) came out at 1.04; in [2] it was 0.569; in assay [3], 0.403; in assay [4] it was 0.731; in [5], 2.79; in assay [6], 1.26. The composite z-score is 1.29 with Sam68 (KHDRBS1); -0.851 in [7]; 1.21 in [8]; 1.43 in assay [9]; 1.24 in assay [10]; 1.42 in assay [11]. The composite z-score is 1.02 in assay [12]; 1.28 in assay [13]; 0.0937 in assay [14]; -0.207 in the assay on Lefty1; 1.15 in assay [16]. Besides, in assay [1], the composite Z-score is 0.589 (inactive). For the same compound, the z-score in [15] was -0.13; in assay [17], -1.4 (inactive).
